# Test results from PubChem BioAssay (EPA / NIEHS).
# Inconclusive results are not listed. The source made the active and inactive calls. Rule for the calls: active = hit-call score of the fitted dose curve at least 0.9, where 1 is the maximum; inconclusive = response in the unintended direction; inactive = score below 0.9.
# Assay: IUF_NPC5_oligodendrocyte_differentiation_120hr: Leibniz Research Institute for Environmental Medicine (IUF) 120-hour Oligodendrocyte Differentiation Assay (NPC5) (AID 2284304);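 note: primary human fetal neural progenitor spheres plated to migrate and differentiate; share of O4-positive cells among Hoechst nuclei found by CNN image analysis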
# Procedure, shortened: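 Human primary NPC neurospheres migrating and differentiating on laminin for 120 h under continuous compound exposure (serial dilution, solvent control). Endpoint: percent O4+ oligodendrocytes among Hoechst nuclei, detected by CNN image analysis, with DMSO as negative control.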
smiles,measurement,value
N[C@@H](CCC(=O)O)C(=O)O,outcome,inactive
